# Only some compounds are listed: those with a hit (about 2.7% of all), similar ones and a draw of the others.
# Tau FP inhib: qHTS for Inhibitors of Tau Fibril Formation, Fluorescence Polarization; K18 P301L tau heparin fibrillization, Alexa594 FP, 6 h; AID 1468, 2008; Microtubule-associated protein tau (Homo sapiens), P10636; Potency, µM (titrated, usually from 57.7 µM), inactives show at the highest dose activity, negative = inhibition, usual class: inhibitors; actives 0.39% (n = 280,000); further: potency means the concentration at half of the fitted maximal effect; nearly all actives have a fitted effect of over 55% in size
# Target sequence (P10636 561-689 P618L limits assumed): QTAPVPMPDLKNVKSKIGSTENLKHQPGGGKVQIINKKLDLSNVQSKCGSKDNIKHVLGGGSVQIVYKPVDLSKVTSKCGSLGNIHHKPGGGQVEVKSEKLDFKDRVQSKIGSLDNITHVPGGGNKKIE
#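 K18 P301L tau (15 uM unlabeled/0.24 uM Alexa 594-labeled, final) + compound + heparin 20 uM final; 100 mM NaOAc pH 7; 6 hr 37 C; ThT 30 uM final added, 1 hr RT; FP ex 555/em 632 nm.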
# Tau fibril ThT: qHTS for Inhibitors of Tau Fibril Formation, Thioflavin T Binding | Potency, µM (top dose mostly 57.4 µM), inactives show at the highest dose activity, negative = inhibition, usual class: inhibitors | AID 1460, 2008 | actives 2.1% (n = 270,000) | recombinant tau K18 P301L, heparin-induced fibrillization, ThT fluorescence; further: potency means the concentration at half of the fitted maximal effect; nearly all actives have a fitted effect of over 55% in size
#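 ThT emission at 510 nm, taken 1 hr after adding 30 uM dye, quantifies aggregates formed when 20 uM heparin acts on human tau K18 P301L for 6 hr at 37 C.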
# Coupling enz: qHTS Assay for Inhibitors of Fructose-1,6-bisphosphate Aldolase from Giardia Lamblia: Coupling assay counterscreen | AID 2472, 2010 | activity change, negative = inhibition, % at 58.2 µM, hits read low | actives 0.67% (n = 290,000) | coupling enzyme system counterscreen, AmpLite Red fluorescence; in the data active means activity change below about -30%
#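 Compounds tested against the coupling enzymes alone at 57.5 uM final; readout was AmpLite Red fluorescence (525/598 nm) after 20 min at RT.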
# Tau fluor cs: Counterscreen qHTS for Inhibitors of Tau Fibril Formation, Fluorescence Polarization. Potency, µM (highest dose often 57.7 µM), without a hit: at the highest dose activity change, negative = decrease. actives 0.93% (n = 280,000). AID 1463, 2008. tau K18 P301L Alexa594 fluorescence, heparin fibrillization; further: potency means the concentration at half of the fitted maximal effect; nearly all actives have a fitted effect of over 55% in size
#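 Human tau K18 P301L (15 uM unlabeled, 0.24 uM Alexa 594-labeled) in 100 mM sodium acetate pH 7 with 20 uM heparin, 6 hr at 37 C. ThT 30 uM added, 1 hr ambient; Alexa 594 FP and total fluorescence read at 555/632 nm.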
# Active calls of the source: *; ? = inconclusive; · = not tested or not shown; [ ] = dose if it differs, or a comment. Unless noted, the call rests on the fitted dose curve; in most records, active means well fitted curve in the direction sought with a large enough effect; inconclusive means small, poorly fitted or top-dose-only effect, or another doubt; inactive means no such curve, though single readings can be large; an effect the other way counts as inactive or inconclusive. On the % scale 0 is the no-effect control and ±100 the full control effect.
SMILES,Tau FP inhib,Tau fibril ThT,Coupling enz,Tau fluor cs
NC(=O)c1cc2c3ccccc3ccn2c1-c1ccccc1,?,14µM*,-1,14µM*[quencher]
O=c1cc(O)c2sc(Nc3ccc(Cl)c(F)c3)nc2[nH]1,13µM*,16µM*,2,?
CC(=O)c1ccc(N=Nc2ccc(N)cc2)cc1,-5%,0.56µM*,1,?
Nc1nsc2ccccc12,?,13µM*,2,-17%
Cc1cc(C)c(NC(=O)CN2C(=O)CCSc3ccc(S(=O)(=O)N4CCCC4)cc32)c(C)c1,-9%,0%,·,-1%
Cc1cc(C)cc(NC(=O)Nc2ccc3c(c2)N(C)C(=O)CS3)c1,?,-12%,-1,11µM*[quencher]
CCCOc1ccc(CNC(=S)Nc2ccccc2)cc1Cl,·,·,-1,·
Clc1ccccc1CNCC1CCC(CNCc2ccccc2Cl)CC1 (configuration not stated),-2%,6%,1,0%
CC(=O)Nc1ccc(/C=C2\Sc3ccccc3C2=O)cc1,1%,?,4,-10%
CSc1cccc(Nc2cc(C(=O)NCCCN(Cc3ccccc3)C(C)C)c3ccccc3n2)c1,?,?,·,3.5µM*[quencher]
C=CCc1ccccc1OCCSc1nc(-c2ccccc2F)nc2cc(=O)[nH]n12,-3%,-18%,·,-17%
COc1ccc(Oc2cn[nH]c2-c2ccc(O)cc2O)cc1,?,-11%,1,?
COc1cc(C)c(CNc2cccc(C)c2)cc1C,3%,4%,1,-3%
CCN(Cc1ccccc1)C(=O)CS(=O)(=O)c1ccccc1,-1%,7%,3,6%
c1ccc(-c2nc3ccccc3[nH]2)cc1,·,·,-3,·
CC1(C)Cc2c(C#N)c(NCC3CCCO3)nc(-c3ccco3)c2CO1 (configuration not stated),-2%,?,-7,-7%
Cc1ccc(Cl)cc1NC(=O)C(Cc1ccccc1)NS(=O)(=O)c1cccc2nsnc12 (configuration not stated),-9%,-2%,·,-26%
CCCOc1cc(C)nc(-c2ccccc2O)n1,-2%,16µM*,4,?
CCN1C=C(Cc2cccs2)C2=C(C1)C(c1cccs1)C(C#N)=C(N)O2 (configuration not stated),-9%,22µM*,-3,-23%
Cc1cccn2c(=O)cc(COc3ccc(NC(=O)c4cccc(F)c4)cc3)nc12,-4%,-4%,·,-2%
COC(=O)[C@H]1C[C@H]2CC[C@H](O)C[C@H]2N1Cc1c(F)cccc1Cl,7%,-6%,-2,-5%
O=C(O)CC12CSc3[nH]c(=O)sc3C1c1ccccc1OC2=O (configuration not stated),?,25µM*,-11,-19%
Cc1ccc(-n2nc(C)c3c2OC(N)=C(C#N)C3c2ccc(C)o2)cc1 (configuration not stated),?,5µM*,-17,?
COc1ccc(Oc2c(C(F)(F)F)oc3cc(OCC(=O)O)ccc3c2=O)cc1,·,·,7,·
COCCCNS(=O)(=O)c1ccc(N2CCCCS2(=O)=O)cc1,0%,9%,·,4%
SMILES,Tau FP inhib,Tau fibril ThT,Coupling enz,Tau fluor cs
O=C(NCCc1ccccc1)c1ccc(NCC2CCCO2)c([N+](=O)[O-])c1 (configuration not stated),10%,16µM*,1,-20%
CCCCCS(=O)(=O)CCCCCCCCCCn1c(-c2ccc(O)cc2)c(C)c2cc(O)ccc21,?,?,2,7.9µM*[quencher]
Cc1ccc(CCNC(=O)c2c(C)oc3nc(C)nc(N4CCOCC4)c23)cc1,2%,-1%,·,-11%
Cc1nn(C)c2c1c(C(F)(F)F)cc(=O)n2C(C)C(=O)N1CCN(c2ccccc2)CC1 (configuration not stated),10%,-15%,·,-13%
CCN(CC)S(=O)(=O)c1ccc(N/N=C(\C)c2ccc3c(c2)OCO3)c([N+](=O)[O-])c1,3%,-10%,0,-21%
O=C(CC1SC(=Nc2ccccc2)N(CCc2c[nH]c3ccccc23)C1=O)Nc1ccccc1F (configuration not stated),-6%,-15%,0,13µM*[quencher]
Cc1nc2ccc(N=NN(C)C)cc2[nH]1,?,10µM*,-35*,?

# Assay outcomes (PubChem)
